Active and inactive are the calls of the source. Rule for the calls: active = hit-call score of the fitted dose curve at least 0.9, where 1 is the maximum; inactive = score below 0.9.
read-out: E-selectin (Homo sapiens) (UniProt P16581); assay: BSK_SAg_Eselectin: BioMAP Diversity Plus: SAg Assay for Eselectin Biomarker Activity (AID 2283091); conditions: primary human HUVEC with PBMC; actives raise or lower the signal
Method: BSK_SAg is a cell-based, multiplexed-readout assay that uses umbilical vein endothelium and peripheral blood mononuclear cells, a human vascular primary cell co-culture, with measurements taken at 24 hours after chemical dosing in a 96-well plate.BSK_SAg_Eselectin is an assay component measured in the BSK_SAg assay. It measures E-selectin antibody related to regulation of gene expression using ELISA technology.Data from the assay component BSK_SAg_Eselectin was analyzed into 1 assay endpoint. This assay endpoint, BSK_SAg_Eselectin, was analyzed with bidirectional fitting relative to DMSO as the negative control and baseline of activity. Using a type of binding reporter, gain or loss-of-signal activity can be used to understand changes in the signaling as they relate to the gene SELE. Furthermore, this assay endpoint can be referred to as a primary readout, because this assay has produced multiple assay endpoints where this one serves a signaling function. To generalize the intended target to other relatable targets, this assay endpoint is annotated to the cell adhesion molecules intended target family, where the subfamily is selectins.
The levels of cell surface (or secreted, indicated by the prefix "s") biomarker endpoints were measured by ELISA. Overt cytotoxicity to cells in confluent adherent cultures (all systems other than the BT system) was assessed by measuring total protein levels using sulforhodamine B (SRB) staining in parallel cultures at the time of biomarker measurements, indicated as SRB endpoints. For proliferation assays for adherent cell types, individual cell types are cultured at sub-confluence and relative cell numbers quantified by SRB staining at time points optimized for each system (48 h: 3C and CASM3C systems; 72 h: BT and HDF3CGF systems; 96 h: SAg system). SRB was performed by staining cells with 0.1% SRB after fixation with 10% TCA and reading wells at 560 nm.Viability and proliferation of PBMC (T cells) was quantified by Alamar Blue reduction for the SAg and BT systems. For PBMC viability (referred to as PBMC Cytotoxicity within the assay endpoint names), cells were plated (75,000/well in a 96-well plate) and then chemical samples added for 1 h before addition of activators, SEB and TSST-1 (20 ng/mL final concentration each). Cells were incubated for 90 h. Then, Alamar Blue (20 uL/well) (Invitrogen, Cat DAL1100) was added for 6 h, and the plates were read with a fluorescence microplate reader at 546/580 nm (excitation/emission). For PBMC proliferation, cells were plated and activated as above but incubated for only 16 h prior to addition of Alamar Blue. Plates were read after 6 h.

Sequence of E-selectin (Homo sapiens) (P16581 whole entry, looked up): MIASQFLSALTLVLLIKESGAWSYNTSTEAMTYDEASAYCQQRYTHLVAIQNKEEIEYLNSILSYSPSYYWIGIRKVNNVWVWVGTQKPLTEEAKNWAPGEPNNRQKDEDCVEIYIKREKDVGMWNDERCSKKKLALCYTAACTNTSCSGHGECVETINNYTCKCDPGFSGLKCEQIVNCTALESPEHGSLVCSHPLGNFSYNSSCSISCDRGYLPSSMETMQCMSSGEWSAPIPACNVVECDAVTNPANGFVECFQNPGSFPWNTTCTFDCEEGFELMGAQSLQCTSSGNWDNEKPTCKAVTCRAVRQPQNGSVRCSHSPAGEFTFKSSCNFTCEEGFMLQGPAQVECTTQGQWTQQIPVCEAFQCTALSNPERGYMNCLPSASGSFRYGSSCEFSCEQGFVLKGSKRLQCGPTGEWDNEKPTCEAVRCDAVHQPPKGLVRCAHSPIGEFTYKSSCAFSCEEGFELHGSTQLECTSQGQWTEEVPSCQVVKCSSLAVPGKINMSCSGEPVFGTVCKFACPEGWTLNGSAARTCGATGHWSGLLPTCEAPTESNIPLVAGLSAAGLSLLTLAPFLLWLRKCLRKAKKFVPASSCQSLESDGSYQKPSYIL

Question: With `[O-][Cl+]O` as the compound, how does the outcome read?
Answer: Its outcome is “inactive”.

Question: Which outcome does the source give for `Nc1ccc(N=Nc2ccccc2)cc1` here?
Answer: Its outcome is “inactive”.

Question: With `CCC[CH2][Sn]([Cl])([CH2]CCC)[CH2]CCC` as the compound, how does the AC50 read?
Answer: The AC50 was 0.148 µM (active).

Question: With `c1ccc(N=Nc2ccccc2)cc1` as the compound, how does the outcome read?
Answer: The outcome was “inactive”.

Question: With `CN(C)[C@@H]1C(=O)C(C(N)=O)=C(O)[C@@]2(O)C(=O)C3=C(O)c4c(O)cccc4[C@@](C)(O)[C@H]3C[C@@H]12` as the compound, how does the outcome read?
Answer: The outcome was “inactive”.

Question: `Nc1ccc(Cc2ccc(N)cc2)cc1` was tested. Which AC50 did it give?
Answer: Its AC50 is 13.6 µM (active).

Question: For `CCCCCCCCn1sccc1=O`, which AC50 is on record?
Answer: Its AC50 is 12.8 µM (active).

Question: How did the AC50 turn out when `Cc1cc(N=Nc2ccccc2C)ccc1N` was run?
Answer: The AC50 was 4.75 µM (active).

Question: How did the outcome turn out when `OCCCBr` was run?
Answer: Its outcome is “inactive”.

Question: Which AC50 does the source give for `CO[C@@H]1[C@H](OC(=O)NC(=O)CCl)CC[C@]2(CO2)[C@H]1[C@@]1(C)O[C@@H]1CC=C(C)C` here?
Answer: The AC50 was 3.89 µM (active).

Question: With `Cc1cccc(N)c1N` as the compound, how does the outcome read?
Answer: Its outcome is “inactive”.

Question: Which AC50 does the source give for `O=[N+]([O-])c1ccc(Oc2ccc(Cl)cc2Cl)cc1` here?
Answer: The AC50 was 27.4 µM (active).

Question: `COC(=O)Nc1nc2ccccc2[nH]1` was tested. Which outcome did it give?
Answer: Its outcome is “inactive”.

Question: For `CC(C)(C)C(O)(CCc1ccc(Cl)cc1)Cn1cncn1` (stereo not given), which outcome is on record?
Answer: Its outcome is “inactive”.

Question: With `Oc1ccc2ccc3cccc4ccc1c2c34` as the compound, how does the AC50 read?
Answer: The AC50 was 30.7 µM (active).

Question: How did the outcome turn out when `CCCCC(CC)COC(=O)c1ccc(C(=O)OCC(CC)CCCC)c(C(=O)OCC(CC)CCCC)c1` (stereo not given) was run?
Answer: Its outcome is “inactive”.

Question: With `CC(O)CCO` (stereo not given) as the compound, how does the outcome read?
Answer: Its outcome is “inactive”.

Question: With `Clc1ccc(C(c2ccc(Cl)cc2)C(Cl)(Cl)Cl)cc1` as the compound, how does the AC50 read?
Answer: The AC50 was 38.2 µM (active).

Question: For `OCCCl`, which outcome is on record?
Answer: Its outcome is “inactive”.

Question: For `CS(=O)(=O)NC(=O)c1cc(Oc2ccc(C(F)(F)F)cc2Cl)ccc1[N+](=O)[O-]`, which outcome is on record?
Answer: The outcome was “inactive”.

Question: With `O=C1CCCO1` as the compound, how does the outcome read?
Answer: The outcome was “inactive”.

Question: `c1ccc2c(c1)oc1ccccc12` was tested. Which outcome did it give?
Answer: Its outcome is “inactive”.

Question: For `CCCCCOC(=O)c1ccccc1C(=O)OCCCCC`, which AC50 is on record?
Answer: The AC50 was 32.4 µM (active).

Question: How did the outcome turn out when `c1ccc(C2CO2)cc1` (stereo not given) was run?
Answer: Its outcome is “inactive”.

Question: Which outcome does the source give for `CCCCCCCCOC(=O)c1ccc(C(=O)OCCCCCCCC)c(C(=O)OCCCCCCCC)c1` here?
Answer: The outcome was “inactive”.

Question: Which outcome does the source give for `Nc1ccc(Oc2ccc(N)cc2)cc1` here?
Answer: The outcome was “inactive”.

Question: With `c1ccc2c(c1)-c1cccc3cccc-2c13` as the compound, how does the AC50 read?
Answer: Its AC50 is 31.6 µM (active).

Question: With `C1=Cc2cccc3cccc1c23` as the compound, how does the outcome read?
Answer: The outcome was “inactive”.

Question: How did the outcome turn out when `COC(=O)c1ccccc1N` was run?
Answer: The outcome was “inactive”.

Question: `C[C@]12C=CC3=C4CCC(=O)C=C4CC[C@H]3[C@@H]1CC[C@@H]2O` was tested. Which outcome did it give?
Answer: Its outcome is “inactive”.

Question: Which AC50 does the source give for `CC(C)(OOC(C)(C)c1ccccc1)c1ccccc1` here?
Answer: Its AC50 is 37 µM (active).

Question: For `Nc1ccc([N+](=O)[O-])cc1`, which outcome is on record?
Answer: The outcome was “inactive”.

Question: `CCC(C)c1ccc(O)cc1` (stereo not given) was tested. Which outcome did it give?
Answer: The outcome was “inactive”.

Question: With `CCCCOC(=O)c1ccccc1C(=O)OCc1ccccc1` as the compound, how does the outcome read?
Answer: The outcome was “inactive”.

Question: Which outcome does the source give for `CCN(CC)CCO` here?
Answer: Its outcome is “inactive”.

Question: With `OCCOCCO` as the compound, how does the outcome read?
Answer: The outcome was “inactive”.

Question: `Cc1ccc(N=C=O)cc1N=C=O` was tested. Which outcome did it give?
Answer: The outcome was “inactive”.

Question: `Clc1ccc(C(c2ccc(Cl)cc2)C(Cl)Cl)cc1` was tested. Which AC50 did it give?
Answer: The AC50 was 28.9 µM (active).

Question: Which outcome does the source give for `CCOC(=O)[C@]1(c2ccccc2)Oc2ccccc2[C@@H]1N` here?
Answer: The outcome was “inactive”.

Question: `Clc1ccccc1Cl` was tested. Which outcome did it give?
Answer: The outcome was “inactive”.
